Out of some 53,000 sequences screened, about 3,700 (7%) were called active. Many of the other results were omitted from the sample, so actives are more common in it than they were. Values without a mark were called inactive.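 The calls were made as follows: active = gene knockdowns whose robust z-score for IL-1 alpha signal is at least 2 or at most -2, so actives lie on both sides; inactive = the rest.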

Among the data in PubChem BioAssay AID1508600 (Functional Genomics Laboratory (NCATS/FGL), 2020) are z-score values, retold here.

This assay can be described thus: Components of the Cytosolic LPS Sensing Pathway: Gene Identification via Genome-wide siRNA Screen.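 Also: robust z of the log signal after scaling to non-targeting control siRNA wells of the plate.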 The following applies: RAW264.7 macrophages, IL-1a HTRF, actives lie on both sides, screened at 100 nM (by protocol), cells primed 5 h with Pam3CSK4 first. Put shortly:
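Mouse macrophage line RAW264.7 is transfected with siRNA (100 nM final), grown 48h, primed with TLR ligand Pam3CSK4 5 h and given intracellular LipidA 24 h. IL-1a in supernatant is read by HTRF and viability by luminescence.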
With CCAUACACAUGUAAUUCUCTT against Zmat3, the z-score was -0.159. Turning to GCUGUCACUUUGAAUCCCUTT against Nrg1, the z-score was -0.988. Take GCUUUCUCUUAUGGAUCUATT against Olfr700: the z-score was 0.966. Take GGCACUAAUGGAGAGACUGTT against Nr6a1: the z-score was 3.53 (active). Consider GGCAGAAGUCCAACUUCUUTT against Pirt, for which the z-score was -0.363. Consider “GGAGCAAAUGAUCAAUAAATT against Serpina3b”, for which the z-score is -0.364. The figure for GGCAAAGUGUCCCUCCGAATT against Skint7 is 2.06 (active); for “CCAGUCAUCAUGCUACACGTT against Slc19a3” it is 0.473. Under GGUACACCAAGGCUUGCUATT against Coq8b stands -0.343; under GCCAAGGACUCAGUGAAUGTT against Iqsec2, -1.19. For GCCACGAGUUCUUUGAAGCTT against Ubxn6, the z-score was -0.15. With GCCUUAACCACAAUUAAAATT against Etfrf1, the z-score is -0.578.

As to UCGAGUGAAGCAGUCUCCATT against Fam189a1, the z-score is -2.13 (active).

Take GGUUUAGGCAACUAAGUUGTT against Stat5a: the z-score was 0.426. GGCGGUGGAGGUGAUAUAUTT against Dennd6a: the z-score is -2.01 (active). In the case of CCAGUUAAACACAUUAGCCTT against Mxra8, the z-score was -0.373.

Regarding GGUUAAACUACAACAGUUGTT against Tmco5, the z-score was 1.04. The figure for GGCCUACAGGACAAAGUUUTT against Comt is 0.394. The figure for CCGAAUUCCAACCUAGAGCTT against Yipf5 is -1.38; for CGAUACCCAACUGUUGAAATT against Ap5m1 it is 1.12; for GGGUAUUCAUGAUGUCUUUTT against Kctd6 it is 1.39.

Regarding “AACCAUUCAGGAGAAAGCCTT against Lce1a1”, the z-score is -3.05 (active). For GGUGGACUCUGUUUAAAAATT against Mtnr1a, the z-score is 0.971. With GGCUUACUAACAGUUUUUGTT against Gem, the z-score was -0.29. With GGAUUUUGAAGACAUCUGUTT against Tubgcp4, the z-score is 0.396. Take GCAGAAAUGUCCAUCCAAATT against Sprr2k: the z-score was 2.36 (active). Turning to GGUGACUGGUUUGUUGCUUTT against Pstk, the z-score is -1.39. Consider GGUGAUUCACAUACUUUAUTT against Vps54, for which the z-score is 0.612. The figure for CGAUUUCAUCGAACACUUCTT against Ccnd1 is 1.37.
